TRHR PAM: allosterically enhances the human TRH receptor. P34981. TRHR cells, fluo-8 calcium fluorescence, EC20 TRH enhancement. enhancement, % at 2 µM. 0.66% of 360,000 active; in the data active = enhancement above about 30%
Target sequence (P34981 whole entry, looked up): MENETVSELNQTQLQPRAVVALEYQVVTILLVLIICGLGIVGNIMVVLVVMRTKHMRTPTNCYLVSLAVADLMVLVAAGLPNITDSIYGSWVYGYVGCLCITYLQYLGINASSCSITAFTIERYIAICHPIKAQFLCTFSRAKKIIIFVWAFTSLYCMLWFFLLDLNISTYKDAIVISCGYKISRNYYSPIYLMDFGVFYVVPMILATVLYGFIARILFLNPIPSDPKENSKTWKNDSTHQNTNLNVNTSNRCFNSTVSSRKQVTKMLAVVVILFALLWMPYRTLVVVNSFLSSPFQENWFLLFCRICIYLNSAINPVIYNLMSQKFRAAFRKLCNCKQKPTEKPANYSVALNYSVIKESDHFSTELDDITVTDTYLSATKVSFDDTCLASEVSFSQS
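Enhancer read-out: after compound pinning and an initial kinetic agonist-mode read, an EC20 of TRH (10 nM final) was injected and fluo-8 calcium signal (Ex 480/Em 530) followed at 1 s/cycle for 100 cycles in TRHR-expressing cells.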
D1 agonist: activates the human D1 dopamine receptor; activation, % at 2 µM; 1% of 360,000 active; AID 504660; HEK293 T-REx D1 cells, calcium flux, agonist mode; P21728
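Tetracycline-induced HEK293 TREx D1 cells, force-coupled to calcium signalling, were dye-loaded with a no-wash calcium kit. Compound was pin-added after a 10 s baseline. Fluorescence was read kinetically at 1 cycle/s for 180 s, with calcium rises flagged as agonism.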
TRHR ag: activates the human TRH receptor | TRHR cells, calcium flux fluo-8, FDSS agonist mode | activation, % at 2 µM | 0.18% of 360,000 active | AID 493084
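Steps: seed TRHR cells overnight; add fluo-8 no-wash Ca dye, RT 30 min–1.5 h; record 10 s baseline; pin-transfer compounds; monitor fluorescence 1 cycle/s for the agonist window. Calcium increases flag candidate agonists.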
D1 antag: human D1 dopamine receptor antagonism. P21728. HEK293 TREx D1 cells, calcium flux, dopamine EC80; stronger effect = lower value. activity change, negative = inhibition, % at 10 µM. 3.2% of 360,000 active. AID 504652; in the data active = activity change below about -30%
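After overnight tetracycline induction at 30 C, force-coupled D1 HEK293 cells took up a no-wash calcium dye at room temperature. Compounds were added and monitored 180 s, and the response to EC80 dopamine was then recorded.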
D1 PAM: human D1 dopamine receptor positive modulation | HEK293 TREx D1 cells, calcium flux, dopamine EC20 potentiation | P21728 | potentiation, % at 10 µM | 0.036% of 360,000 active | AID 504651; in the data active = potentiation above about 30%
Numbers stand for hits; n = inactive; x = no result given; ! = a repeat was not active. In the library only some 4.7% were active in any assay of this set; here they are far more common. Rule as the data show it, unless noted: active = activation above about 30%; inactive = the rest.

SMILES	TRHR PAM	D1 agonist	TRHR ag	D1 antag	D1 PAM
CCn1c(C)nnc1SCC(=O)Nc1cccc(Cl)c1	n	n	n	-43	n
CN(C)c1ccc(/C=C(/NC(=O)c2ccccc2)C(=O)NCCCn2ccnc2)cc1	n	33.8	n	n	n
O=C(CCN1CCN(c2ccccc2F)CC1)Nc1ccc(F)cc1	n	n	n	n	n
O=C(NCc1ccc(F)cc1)c1ccc(N2CCOCC2)c([N+](=O)[O-])c1	n	n	n	n	n
COc1ccc(C(=O)Cn2c(=O)n3nc(CCn4nc(C)cc4C)nc3c3cc(OC)c(OC)cc32)cc1	n	n	n	n	n
CC(C)(CO)NCc1ccccc1OCC(=O)Nc1ccccc1	n	n	n	n	n
COc1ccc(N(CC(=O)NCc2ccco2)S(C)(=O)=O)cc1Cl	n	n	n	-68	n
NC(=O)C1CC(=O)N(c2ccc(OCc3ccc(Cl)cc3)cc2)C1 (stereo not given)	n	n	n	-39.0	n
Cc1cc(C(=O)COC(=O)c2ccc(O)cc2)c(C)n1CCc1ccc(F)cc1	33.3	n	n	n	n
Cn1nc(C(F)(F)F)c(-c2ccc(F)cc2)c1NC(=O)c1ccco1	n	n	n	n	n
CC/C(=N\Nc1ccc([N+](=O)[O-])cc1)c1ccccc1	n	n	n	-33.6	n
Cc1ccc2c(c1)C(c1ccccc1)N(C(=O)Cc1ccc(F)cc1)CC(=O)N2 (stereo not given)	n	n	n	n	n
COc1cccc(CNC(=O)CN2CCC(c3nc4ccc(C)cc4[nH]3)CC2)c1	n	n	n	-37.7	n
CN1CCN(c2ccc(NC(=O)c3cccc(S(=O)(=O)N4CCCC4)c3)cc2)CC1	n	n	n	-33.6	n
CC(=O)Oc1ccccc1C(=O)Oc1ccccc1C(=O)O	n	n	n	n	n
CCC(C)(C)NC(=O)c1cc(C(=O)OC)cc([N+](=O)[O-])c1	n	n	n	n	n
COc1cc(-c2cc3n(C)c(C)c(CCC(=O)NC4CCC(C)CC4)c(=O)n3n2)cc(OC)c1OC (stereo not given)	n	n	n	n	n
COc1ccc(C(=O)Nc2nc3n(n2)C(c2ccc(F)cc2)C=C(c2ccc(Cl)cc2)N3)cc1 (stereo not given)	n	n	n	n	n
N#C/C(=C(/O)CN1C(=O)c2ccccc2C1=O)c1nc2ccccc2[nH]1	n	n	n	n	n
CCc1ccccc1NC(=O)CCNS(=O)(=O)c1ccc2c(c1)CCCC(=O)N2	n	n	n	n	n
COc1cc2c(cc1OC)C(c1ccccc1)N(C(=O)CCl)CC2 (stereo not given)	n	n	n	-32	n
O=S(=O)(c1ccc2[nH]ccc2c1)N1CCCCCC1	n	n	n	-30	n
CCN(C(=O)c1cn(CC)c(=O)c2cc(OC)c(OC)cc12)c1ccc(C)c(C)c1	n	n	n	n	n
CS(=O)(=O)c1ccc(C(=O)Nc2ccc(N3CCOCC3)cc2)c(Cl)c1	n	n	n	n	n
CCOc1cccc(-c2c(C(=O)N/N=C/c3cccs3)nnn2-c2nonc2N)c1	n	30	n	n	n
SMILES	TRHR PAM	D1 agonist	TRHR ag	D1 antag	D1 PAM
Cc1ccc(C(=O)C(C)OC(=O)C2CCN(c3ccc(C(F)(F)F)cn3)CC2)cc1 (stereo not given)	n	n	n	n	n
O=C(O)c1ccc(Cn2ccc3ccccc32)o1	n	n	n	-36.3	n
O=C(CSC(=S)N1CCCC1)Nc1ncc(Cl)cc1Cl	31.4	n	n	n	n
O=C(NCCS(=O)(=O)c1ccc(Br)cc1)c1ccccc1	n	n	n	n	n
COc1cc(NC(=O)C(OC(=O)CNC(=O)c2ccccc2)c2ccccc2)cc(OC)c1 (stereo not given)	n	n	n	n	n
CC(=O)c1ccc(N2CCN(C(=O)Nc3ccc(C)cc3)CC2)cc1	n	n	n	-40!	n
COc1ccc(S(=O)(=O)Oc2ccc3c(c2)O/C(=C\c2cccnc2)C3=O)cc1	n	n	n	n	n
CSc1nc(-c2ccco2)nn1C(=O)c1ccccc1	n	n	n	n	n
NC(=S)Nc1cccc2cn[nH]c12	n	n	n	n	n
O=C1CC(c2ccc(Cl)c([N+](=O)[O-])c2)c2ccc3ccccc3c2N1 (stereo not given)	37.3	n	n	n	n
CCOC(=O)N1CCN(c2c(Nc3cc(C)[nH]n3)c(=O)c2=O)CC1	35	n	n	n	x
CCCc1nn2c(=O)cc(COC(=O)c3ccc(NC(=O)c4cccs4)cc3)nc2s1	n	n	n	n	n
O=C(/C=C/c1ccnc2ccccc12)c1cccs1	n	n	n	n	n
CC(C)Cn1c(=S)[nH]c2cc(C(=O)NCc3ccccc3F)ccc2c1=O	n	n	n	-33	n
S=C1NC2=C(CCCC2=C2SCCS2)C(c2ccccc2)N1 (stereo not given)	37	n	n	n	n
O=C(CSc1nc2ncccc2[nH]1)NCCc1ccccc1	n	n	n	-39	n
CC(C)CCOc1ccccc1Cn1c(=O)sc2ccccc21	n	34.8	n	n	n
COc1ccccc1N1CCN(C(=O)CSc2nc(C)c(C)c(=O)[nH]2)CC1	n	n	n	-30	n
COc1ccc(/C=N/OCC(=O)NC(c2ccccc2)c2ccccc2)c(OC)c1	n	n	n	n	n
CN(C)S(=O)(=O)c1cccc(NC(=O)Cc2ccc(Cl)cc2)c1	n	n	n	-32	n
COc1ccc(C(=O)NC(C(=O)NCc2ccccc2OC)C(C)C)cc1 (stereo not given)	n	n	n	n	n
COC(=O)c1scc(C)c1NC(=O)C1CCCCC1	n	n	n	-44	n
CN(C)C(=O)CSc1nnc(CCNC(=O)OC(C)(C)C)o1	n	n	n	-33	n
Cc1ccc(C(=O)NCc2nnnn2-c2ccc(C)c(C)c2)cc1	n	n	n	n	n
COc1ccc(C2C=C(c3ccccc3)Nc3nc(NC(=O)/C=C/c4ccccc4)nn32)cc1 (stereo not given)	n	n	n	n	n
CCOc1ccc(N2CC(C(=O)N3CCCC3)CC2=O)cc1 (stereo not given)	n	n	n	-83.2	n
Nc1ccccc1Sc1ccc(C(=O)c2ccccc2C(=O)O)cc1[N+](=O)[O-]	n	n	n	n	n

Compound activity from PubChem.
